Over roughly 33,000 sequences, “e-score” has its median near -0.053; the highest 2% begin near 0.38. The full list was thinned out, with the highest values kept by preference.

The target in the assay is T1, SIX1 homeodomain (reference allele) (human, UniProt Q15475 108-198).
T1 sequence: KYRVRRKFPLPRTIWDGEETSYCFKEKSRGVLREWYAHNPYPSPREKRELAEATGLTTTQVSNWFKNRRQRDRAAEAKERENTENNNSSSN
The assay can be described thus: universal protein binding microarray; Universal all-10-mer PBM (8x60K, AMADID 030236), 300 nM GST-tagged protein, Alexa Fluor 488 anti-GST; buffer, salt, pH and temperature not stated (as in Berger); high values mean tight binding. Conditions: protein: ivt; tags: N-terminal GST; dsDNA, one strand shown. The method in brief: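 Homeodomains fused to GST were made by in vitro transcription/translation and measured by anti-GST western blot with a recombinant GST standard curve. At 300 nM final concentration, they were applied in duplicate to universal 'all 10-mer' protein binding microarrays (8×60K format).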
As to ATCGGAAT, the binding signal came to 0.172 ± 0.0652 E-score.
For CCAGATTA the value was 0.252 ± 0.0366 E-score.
Turning to ATATAATA, the binding signal is 0.322 ± 0.053 E-score.
For GAGATCCA the value was 0.332 ± 0.0213 E-score.
The result for ATAGTATA reads 0.29 ± 0.0405 E-score.
The result for CCAATCCG reads 0.224 ± 0.0167 E-score; that for ATTGATAG, 0.288 ± 0.0226 E-score; that for ATCCGGTC, 0.318 ± 0.00861 E-score.
In the case of AACACCCC, the binding signal is 0.268 ± 0.0366 E-score.
The result for CGGGTATA reads 0.365 ± 0.00269 E-score.
For GAACAATA the value was 0.2 ± 0.0128 E-score.
The result for CAGATAGG reads 0.245 ± 0.0333 E-score.
ATTATCCA: the binding signal turned out to be 0.176 ± 0.0268 E-score.
In the case of GCGTATCA, the binding signal came out at 0.481 ± 0.00534 E-score.
With CTGGATAC, the binding signal was 0.387 ± 0.0256 E-score.
For ATACGTCC the value was 0.24 ± 0.0851 E-score.
ATATACTC: the binding signal came to 0.354 ± 0.0664 E-score.
Consider ATCGTGCC, for which the binding signal worked out at 0.192 ± 0.00267 E-score.
The result for CATAGATC reads 0.249 E-score; that for GATCAAAC, 0.193 ± 0.0111 E-score.
For AGGATAAA the value was 0.16 ± 0.041 E-score; for GAACGATC, 0.236 ± 0.00301 E-score; for TATCCAGA, 0.3343 ± 0.00221 E-score.
For TCATCTCA the value was 0.298 ± 0.0135 E-score.
For the sequence ATCCCTCC, the binding signal came to 0.329 ± 0.0164 E-score.
For CGATATCC the value was 0.476 ± 0.0109 E-score; for GATCATAA, 0.306 ± 0.00493 E-score; for ACCGATCT, 0.251 ± 0.0228 E-score.
In the case of ATATCTGC, the binding signal was 0.346 ± 0.0315 E-score.
The result for GATATTGC reads 0.323 ± 0.0993 E-score; that for ATCATGGC, 0.209 ± 0.00482 E-score.
The result for CCCGTATC reads 0.469 ± 0.0109 E-score; that for CGTATCTC, 0.378 ± 0.00747 E-score.
CCGATCAG: the binding signal was determined as 0.24 ± 0.0341 E-score.
For AGATCCTG the value was 0.252 ± 0.0351 E-score; for AATGGTGT, 0.287 ± 0.00727 E-score; for CCTGATCA, 0.306 ± 0.0156 E-score.
Turning to GGTATGTA, the binding signal worked out at 0.2127 ± 0.00178 E-score.
For ATATCTCG the value was 0.378 ± 0.0423 E-score; for ACACCCTC, 0.306 ± 0.00827 E-score; for CACACCGC, 0.164 ± 0.108 E-score.
The result for CGGGATGA reads 0.159 ± 0.0157 E-score.
For ACACCTTG the value was 0.186 ± 0.0328 E-score.
Turning to ATCATTGC, the binding signal came to 0.244 ± 0.0146 E-score.
Turning to ACCTATAT, the binding signal was 0.195 ± 0.0849 E-score.
The result for CCAGTATC reads 0.407 ± 0.0315 E-score.
For GGAGATCA the value was 0.386 ± 0.0139 E-score.
The result for ACCGATAT reads 0.396 ± 0.00927 E-score.
Consider AGGTGTTG, for which the binding signal was determined as 0.2361 ± 0.00141 E-score.
The result for GAAATATC reads 0.262 ± 0.0623 E-score; that for CTACTATA, 0.153 ± 0.00888 E-score; that for ACCGTCTC, 0.251 ± 0.0203 E-score.
As to ATATAACC, the binding signal came to 0.177 ± 0.0584 E-score.
The result for TATCAAAA reads 0.342 ± 0.1 E-score.
For the sequence ATTGATAC, the binding signal was 0.465 ± 0.0161 E-score.
Turning to CCTATAGA, the binding signal was 0.157 ± 0.037 E-score.
Regarding GAGATCTA, the binding signal is 0.172 ± 0.0177 E-score.
For GAGCCATA the value was 0.183 ± 0.0105 E-score; for ATCGTAGG, 0.16 ± 0.0377 E-score; for ATCGAGAC, 0.217 ± 0.013 E-score.
For ATACTACC the value was 0.23 ± 0.0327 E-score; for ACGATATA, 0.296 ± 0.0641 E-score; for AGATACCG, 0.37 ± 0.00507 E-score.
For ACGATCCA the value was 0.284 ± 0.0277 E-score; for ATCACAGC, 0.2757 ± 0.00158 E-score; for GATACAAC, 0.305 ± 0.0152 E-score.
Consider ATATCGAT, for which the binding signal was found to be 0.411 ± 0.0335 E-score.
As to CCCTTCGG, the binding signal came to 0.2259 ± 0.00107 E-score.
The result for CGAGTATA reads 0.29 ± 0.0819 E-score; that for CCGATCGG, 0.319 ± 0.0282 E-score; that for GGATAATA, 0.328 ± 0.0761 E-score.
The result for GGATACTA reads 0.371 ± 0.0235 E-score; that for TGGCATAA, 0.177 ± 0.0236 E-score.
On to AACGATAG, for which the binding signal came to 0.175 ± 0.0167 E-score.
For AGTGTGAT the value was 0.247 ± 0.0427 E-score; for ATCGTGAG, 0.26 ± 0.00974 E-score.
With GAGGTGTA, the binding signal turned out to be 0.233 ± 0.0426 E-score.
The result for CACACCCC reads 0.26 ± 0.0792 E-score; that for AGTCGATA, 0.257 ± 0.0323 E-score; that for AGGTATGA, 0.242 ± 0.0289 E-score.
For CAGTATTA the value was 0.295 ± 0.0164 E-score; for CCGTATAA, 0.226 ± 0.0709 E-score; for AGTATCTC, 0.376 ± 0.0377 E-score.
With GTATAGAA, the binding signal turned out to be 0.215 ± 0.0496 E-score.
On to TATAAATA, for which the binding signal is 0.16 ± 0.095 E-score.
The result for ATCTCAAG reads 0.215 ± 0.0235 E-score.
In the case of ATAGGAGA, the binding signal came to 0.185 ± 0.0295 E-score.
For ATAGGCGG the value was 0.1969 ± 0.00138 E-score.
The result for TGATAGCA reads 0.323 ± 0.0297 E-score; that for TACCCCTA, 0.34 ± 0.00513 E-score; that for ACACGGGC, 0.179 ± 0.0209 E-score.
Turning to AATACCGC, the binding signal amounted to 0.386 ± 0.0176 E-score.
For CATAAACC the value was 0.19 ± 0.0201 E-score.
The result for AGGAATAC reads 0.2106 ± 0.00182 E-score; that for CAATACCC, 0.387 ± 0.00788 E-score; that for GATAGATA, 0.364 ± 0.0331 E-score.
For CTTTGATA the value was 0.331 ± 0.0715 E-score; for GATTATCA, 0.2193 ± 0.00188 E-score; for ATCTGATG, 0.156 ± 0.0564 E-score.
For AGCAATAC, the binding signal worked out at 0.298 ± 0.00343 E-score.
Turning to ATGGTGTC, the binding signal amounted to 0.435 ± 0.0115 E-score.
The result for CAACACCG reads 0.268 ± 0.021 E-score.
For ATATCTTG the value was 0.271 ± 0.0944 E-score; for CCATCTCG, 0.166 ± 0.114 E-score; for ATCCGCGA, 0.259 ± 0.011 E-score.
The result for ATCTCAAC reads 0.233 ± 0.0413 E-score; that for ATCGTGTC, 0.274 ± 0.0122 E-score.
ATCTCTTG: the binding signal came out at 0.224 ± 0.039 E-score.
The result for AATATCTC reads 0.274 ± 0.0766 E-score; that for ATTATCGG, 0.24 ± 0.012 E-score.
On to AATATGTG, for which the binding signal turned out to be 0.197 ± 0.0339 E-score.
Turning to AGTTGATA, the binding signal was determined as 0.406 ± 0.0373 E-score.
The result for GATATGAC reads 0.357 ± 0.048 E-score; that for ATCCCCTC, 0.387 ± 0.0304 E-score; that for CGATCCAC, 0.375 ± 0.0695 E-score.
Consider GATCCTCA, for which the binding signal came to 0.295 ± 0.0129 E-score.
The result for TATGCGAA reads 0.164 ± 0.0286 E-score; that for AAAGGGAT, 0.253 ± 0.0943 E-score.
AATACTCA: the binding signal was found to be 0.255 ± 0.0524 E-score.
For GCGTATTA the value was 0.161 ± 0.0688 E-score.
The result for AATGGATC reads 0.35 ± 0.00509 E-score.
Consider AAGTGATA, for which the binding signal stood at 0.397 ± 0.0754 E-score.
For TGGATCCA the value was 0.295 ± 0.0443 E-score; for ATTAACAC, 0.258 ± 0.0441 E-score; for CATCCGAC, 0.209 ± 0.0838 E-score.
With GATGATCA, the binding signal amounted to 0.315 ± 0.00602 E-score.
For AGATAGCT the value was 0.178 ± 0.0771 E-score.
Regarding GTCAGATA, the binding signal was 0.273 ± 0.0192 E-score.
The result for ATGCGATA reads 0.394 ± 0.037 E-score; that for AGATACCA, 0.422 ± 0.0101 E-score; that for ATATCCTC, 0.426 ± 0.02 E-score.
CTATCATA: the binding signal amounted to 0.341 ± 0.0419 E-score.
As for GAATACCA, the binding signal is 0.278 ± 0.0281 E-score.
For AGGATCAT the value was 0.38 ± 0.0194 E-score; for ACTATCGC, 0.2364 ± 0.00196 E-score.
The result for CAGCGATA reads 0.359 ± 0.0421 E-score.
The result for ATAGTACG reads 0.209 ± 0.0147 E-score; that for TATCCATA, 0.39076 ± 0.000148 E-score; that for TCGGATCA, 0.4385 ± 0.00286 E-score.
In the case of ATACGGAC, the binding signal worked out at 0.193 ± 0.00348 E-score.
The result for AGCGGTAT reads 0.3428 ± 0.000445 E-score.
For ACCTATCC the value was 0.262 ± 0.0365 E-score.
The result for GATTATGA reads 0.205 ± 0.0352 E-score.
In the case of ATCCTACC, the binding signal stood at 0.299 ± 0.0201 E-score.
The result for ATAGGGGA reads 0.287 ± 0.00909 E-score; that for CCGCATTA, 0.157 ± 0.0248 E-score.
The result for CGGTTTCA reads 0.152 ± 0.0123 E-score; that for CATATCGA, 0.417 ± 0.00575 E-score.
With CGATACGA, the binding signal amounted to 0.39752 ± 0.00029 E-score.
For AGGTATAG, the binding signal is 0.262 ± 0.0777 E-score.
For ACTGATAC the value was 0.465 ± 0.00916 E-score; for CGTAGTGA, 0.182 ± 0.0165 E-score.
For ATCGCCCC the value was 0.253 ± 0.0184 E-score; for CGTCTAAG, 0.193 ± 0.0194 E-score; for GATCGTCC, 0.238 ± 0.0474 E-score.
For GTATCCAA the value was 0.421 ± 0.0174 E-score.
Consider CCGTAATA, for which the binding signal is 0.205 ± 0.0335 E-score.
For CTCAATAC the value was 0.259 ± 0.0252 E-score; for TACCCCCA, 0.243 ± 0.0116 E-score.
The result for CACCGATC reads 0.305 ± 0.0428 E-score; that for TAATCTCA, 0.186 ± 0.0184 E-score; that for CGGAGATC, 0.322 ± 0.00475 E-score.
On to CTATATCC, for which the binding signal is 0.366 ± 0.00388 E-score.
The result for AGACCTAT reads 0.17 ± 0.0148 E-score; that for GGGATCCA, 0.375 ± 0.0614 E-score.
For GGTCTCAC the value was 0.203 ± 0.0591 E-score.
The result for ATACGCTC reads 0.245 ± 0.0572 E-score; that for GATATTCC, 0.376 ± 0.0303 E-score; that for CGGGTGTA, 0.265 ± 0.0586 E-score.
As for AGTATTGG, the binding signal was 0.204 ± 0.0532 E-score.
For GATCTCGA the value was 0.221 ± 0.00099 E-score; for CTGCTATC, 0.292 ± 0.00957 E-score.
For ATGGATCA the value was 0.383 ± 0.00801 E-score; for AATATCAC, 0.38 ± 0.0781 E-score.
For GAGATCGA the value was 0.271 ± 0.0142 E-score.

The values are drawn from paper PMC10668032, “Altered binding affinity of SIX1-Q177R correlates with enhanced WNT5A and WNT pathway effector expression in Wilms tumor”.
